We go through six compounds from PubChem BioAssay (NCATS).

Test [1] in a line: Cell Viability - Jurkat (AID 426;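 active means dose-dependent loss of cell ATP signal giving a full or clear fitted curve, ranked by lower potency value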;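 further: potency means the concentration at half of the fitted maximal effect; cells exposed to compound for 40 hours at 37 °C before ATP read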). To be noted: qHTS. An outline of the steps:
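Seed 5000 Jurkat E6-1 cells/well; add compound; incubate 40 hr at 37 °C; add CellTiter-Glo; wait 20 min at room temperature; read luminescence. Fit concentration-response with Hill equation for AC50.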
For orientation: qHTS replaces the single test concentration by a dilution series.

Test [2] in a line: Cell Viability - Hek293 (AID 427;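 active means compounds whose dose-response curve shows a full or clear partial loss of cell viability, called from curve shape rather than a numeric limit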;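 further: potency means the concentration at half of the fitted maximal effect; cells exposed to compound for 40 hours at 37 °C before reading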). As to conditions: qHTS. An outline of the steps:
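qHTS, human embryonic kidney (adenovirus-transformed) cells; 40 hr cpd, 37 °C; CellTiter-Glo ATP luminescence. Norm: DMSO = 0, 100 uM tamoxifen = 100% inhibition. Hill-fit AC50.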

A short description of test [3]: Cell Viability - N2a (AID 540).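 Further: cells exposed to compound for 40 h at 37 °C; plate controls were DMSO alone for no effect and tamoxifen control for full effect; nearly all actives have a fitted effect of over 45% in size.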 As to conditions: N2a mouse neuroblastoma cell viability; at 92.2 µM (top of the series). An outline of the steps: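 First, 1500 N2a cells per well incubate 5 hr at 37 °C; next, compounds are added and incubated 40 hr at 37 °C; finally CellTiter-Glo is added and luminescence read after 20 min, with AC50 derived by Hill modeling.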
The nature of test [4]: Cell Viability - H-4-II-E (AID 543).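 Further: cells exposed to compound for 40 hours; on the % scale 0 is the no-effect control and ±100 the full control effect; nearly all actives have a fitted effect of over 35% in size.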 To be noted: H-4-II-E rat hepatoma viability; series mostly up to 92.2 µM. An outline of the steps: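 Here, cytotoxicity is measured in the rat hepatoma line H-4-II-E as loss of intracellular ATP after 40 hr compound treatment, detected by luciferase luminescence.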
Test [5] can be described thus: Cellular Toxicity (caspase-3) HepG2 (AID 654).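 Further: cells exposed to compound for 16 hours before reading.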 To be noted: HepG2 caspase-3 activation, luminescence, 0% = DMSO only, 100% = tamoxifen; series mostly up to 92.2 µM. An outline of the steps:
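qHTS, HepG2, 1500 cells/well, complete medium; cpd 16 h 37 °C; Caspase-Glo 3/7, 20 min RT; lum. Norm: DMSO vs 100 uM tamoxifen; AC50 Hill fit.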

Test [6] is described as follows: Cellular Toxicity (caspase-3) NIH 3T3 (AID 666).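 Further: caspase signal read after 16 h compound exposure; 0% = DMSO basal and 100% = 100 µM tamoxifen stimulation.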 As to conditions: NIH 3T3 caspase-3 activation, apoptosis/toxicity, 0% DMSO, 100% is 100 µM tamoxifen; series mostly up to 92.2 µM. An outline of the steps: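 Concentration-response qHTS in NIH 3T3 mouse fibroblasts scores caspase-3/7 activation as rising luminescence after 16 hr compound exposure. Signals are scaled between DMSO-only and 100 uM tamoxifen.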

Test [7] in a line: MultiTox-Fluor Cytotoxicity Assay - LYMP1-002 - Live Cells (AID 955).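 Further: cells exposed to compound for 16 hours; on the % scale 0 is the no-effect control and ±100 the full control effect.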 As to conditions: LYMP1-002 lymphoblastoid live-cell protease fluorescence viability; series mostly up to 46.1 µM. An outline of the steps: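 Cytotoxicity in the human lymphoblastoid line LYMP1-002 is measured as loss of live-cell protease activity after 16 h treatment in complete culture medium. AC50 is derived from Hill-equation fits of qHTS concentration-response data.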

Test [8] is described as follows: MultiTox-Fluor Cytotoxicity Assay - LYMP1-003 - Live Cells (AID 962).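 Further: cells exposed to compound for 16 hours at 37 °C; 0% = DMSO only and full loss = 92 µM tetraoctylammonium bromide; cytotoxic hits lower the live-cell protease signal.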 As to conditions: LYMP1-003 lymphoblastoid cells, MultiTox-Fluor live-cell protease fluorescence; series mostly up to 92.2 µM. An outline of the steps:
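Cells plated at 2500 per well and incubated 5 hr; compounds added and incubated 16 hr at 37 C; MultiTox-Fluor reagent added for 60 min at room temperature; fluorescence of liberated AFC measured at 405/510 nm.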

The nature of test [9]: Cell Viability - LYMP1-003 - Assay at 40 hr (AID 964). Further: on the % scale 0 is the no-effect control and ±100 the full control effect; nearly all actives have a fitted effect of over 60% in size. To be noted: LYMP1-003 lymphoblastoid viability; series mostly up to 92.2 µM. An outline of the steps: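 This qHTS cytotoxicity screen treats human lymphoblastoid cells (LYMP1-003) with compounds for 40 hr and quantifies cellular ATP via luciferase luminescence.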
Test [10] can be described thus: Cell Viability - LYMP2-003 (AID 965).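 Further: cells exposed to compounds for 24 h before reading; 0% = DMSO only and full effect = 92 µM tetraoctylammonium bromide; nearly all actives have a fitted effect of over 50% in size.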 As to conditions: LYMP2-003 lymphoblastoid cell viability; series mostly up to 92.2 µM. An outline of the steps:
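CellTiter-Glo luminescence (cellular ATP) after 24 h compound exposure at 37 C in complete medium; 2500 cells/well, 5 h settling beforehand. Concentration-response fitted to standard Hill equation for AC50. Tetraoctylammonium bromide served as positive control.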

The nature of test [11]: Cell Viability - LYMP2-006 (AID 978).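 Further: cells exposed to compound for 24 hours; on the % scale 0 is the no-effect control and ±100 the full control effect; nearly all actives have a fitted effect of over 60% in size.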 To be noted: LYMP2-006 lymphoblastoid cell viability, qHTS; series mostly up to 92.2 µM. An outline of the steps: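 qHTS, 1536-well; 2500 cells/well, 5 hr 37 C; cpd 24 hr 37 C; CellTiter-Glo 30 min RT; luminescence. Tetraoctylammonium bromide pos. ctrl. AC50 via Hill eqn.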
Test [12] can be described thus: Cell Viability - LYMP2-008 (AID 980). Further: on the % scale 0 is the no-effect control and ±100 the full control effect; nearly all actives have a fitted effect of over 60% in size. To be noted: LYMP2-008 lymphoblastoid cell viability, qHTS; series mostly up to 92.2 µM. An outline of the steps: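 Acute cytotoxicity is scored as concentration-dependent loss of cellular ATP in a human lymphoblastoid line after 24 hr treatment at 37 C. ATP is quantified by luciferase luminescence.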
A short description of test [13]: Cell Viability - LYMP2-026 (AID 989). Further: on the % scale 0 is the no-effect control and ±100 the full control effect; nearly all actives have a fitted effect of over 50% in size. As to conditions: LYMP2-026 lymphoblastoid cell viability, qHTS; series mostly up to 92.2 µM. An outline of the steps:
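Concentration-dependent loss of intracellular ATP in human lymphoblastoid cells after 24 hr at 37 C, quantified by luciferase luminescence. AC50 derived from standard Hill equation.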

Test [14] can be described thus: Cell Viability - LYMP1-002 - Assay at 24 hr (AID 993). Further: on the % scale 0 is the no-effect control and ±100 the full control effect. As to conditions: LYMP1-002 lymphoblastoid cells viability; series mostly up to 92.2 µM. An outline of the steps: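 qHTS, LYMP1-002 lymphoblastoid, 24 h cpd, 37 C, CellTiter-Glo ATP luminescence; AC50 via Hill eq.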
A short description of test [15]: Cell Viability - LYMP1-002 - Assay at 40 hr (AID 994).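 Further: 0% = DMSO only and full inhibition = 92 µM tetraoctylammonium bromide; nearly all actives have a fitted effect of over 60% in size.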 To be noted: LYMP1-002 lymphoblastoid cell viability; series mostly up to 92.2 µM. An outline of the steps: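 Viability in the human lymphoblastoid line was measured as intracellular ATP via CellTiter-Glo after 40 hr compound exposure. Tetraoctylammonium bromide served as positive control.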
Test [16] in a line: qHTS assay for small molecule agonists of retinoid X receptor alpha signaling (AID 588544). To be noted: HEK293T RXRa-UAS-bla, beta-lactamase reporter, 18 h; 530 nm emission.
Test [17] in a line: qHTS assay for small molecule disruptors of the mitochondrial membrane potential - 5 hr assay (AID 651755; calls by dose curve; further: on the % scale 0 is the no-effect control and ±100 the full control effect; nearly all actives have a fitted effect of over 40% in size). To be noted: JC-1-type ratio dye; series mostly up to 92.2 µM. An outline of the steps: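 HepG2 cells, attached overnight at 37C, were exposed to compound or DMSO for 5 hr at 37C, 5% CO2. Mito-MPS dye was then added for 30 min, and fluorescence read at 490/535 nm (monomers) and 540/590 nm (aggregates).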

The target of test [18] is Tumor necrosis factor (Homo sapiens) (UniProt P01375). Put plainly: qHTS assay to identify small molecules that stimulate Tumor Necrosis Factor-alpha (TNF-alpha) secretion (AID 651757; active means well fitted curve in the direction sought with a large enough effect in the signal ratio; the % refers to the signal ratio; further: 0% is about no effect). To be noted: Human cells, HTRF 665/615 ratio; series mostly up to 92.2 µM. An outline of the steps:
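Secreted TNF-alpha from compound-treated THP-1 cells (17 hrs, 37 C) was quantified with a homogeneous time-resolved fluorescence antibody assay.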

For test [19], the target named is Peroxisome proliferator-activated receptor alpha (Homo sapiens) (UniProt Q07869). Put plainly: qHTS assay for small molecule agonists of the peroxisome proliferator-activated receptor alpha (PPARalpha) signaling pathway (AID 651778). Further: % of control where 0% means no effect. To be noted: PathHunter PPARalpha complementation, chemiluminescence, 6 h; stronger effect = higher value. An outline of the steps:
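Cells plated at 2,000/well and held overnight at 37 C, 5% CO2, then compound added by pin tool for 6 hr; after PathHunter detection reagent and 60 min at room temperature, chemiluminescence from enzyme complementation was read.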

Test [20] in a line: qHTS assay for small molecule agonists of the antioxidant response element (ARE) signaling pathway measured by Nrf2-dependant transcriptional activity (AID 720636; active means well fitted curve in the direction sought with a large enough effect in the repeat runs; an effect the other way counts as inactive or inconclusive;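 further: HepG2 cells with an ARE-driven luciferase reporter; % of control where 0% means no effect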). To be noted: ARE-luc HepG2, Nrf2 luciferase reporter, 16 h; series mostly up to 92.4 µM. An outline of the steps:
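ONE-Glo luminescence, read 30 min after reagent addition at room temperature, reflected ARE reporter activity in HepG2 cells that had been incubated with compound for 16 hr at 37 C in 1% dialyzed FBS.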

The structures appear in SMILES notation. “And” between values parts separate entries of the source, which are not always exact repeats. Identical values can stand only once. Inconclusive results are not listed. The source made the active and inactive calls. Unless noted, the call rests on the fitted dose curve; in most records, active means well fitted curve in the direction sought with a large enough effect; inconclusive means small, poorly fitted or top-dose-only effect, or another doubt; inactive means no such curve, though single readings can be large; an effect the other way counts as inactive or inconclusive.

Sequence of Peroxisome proliferator-activated receptor alpha (Homo sapiens) (Q07869 whole entry, looked up): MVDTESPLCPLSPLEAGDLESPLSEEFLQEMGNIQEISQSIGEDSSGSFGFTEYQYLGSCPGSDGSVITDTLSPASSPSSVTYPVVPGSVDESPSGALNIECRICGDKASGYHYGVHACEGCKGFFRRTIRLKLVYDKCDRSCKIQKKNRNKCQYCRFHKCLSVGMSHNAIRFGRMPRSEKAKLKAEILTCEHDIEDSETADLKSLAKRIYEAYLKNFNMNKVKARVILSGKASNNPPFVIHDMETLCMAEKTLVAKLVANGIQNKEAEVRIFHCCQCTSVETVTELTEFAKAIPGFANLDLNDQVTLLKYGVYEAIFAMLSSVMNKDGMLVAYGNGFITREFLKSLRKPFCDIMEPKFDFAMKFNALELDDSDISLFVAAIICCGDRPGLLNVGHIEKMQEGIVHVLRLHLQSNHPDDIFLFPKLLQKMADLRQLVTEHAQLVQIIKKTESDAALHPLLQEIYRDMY
Sequence of Tumor necrosis factor (Homo sapiens) (P01375 whole entry, looked up): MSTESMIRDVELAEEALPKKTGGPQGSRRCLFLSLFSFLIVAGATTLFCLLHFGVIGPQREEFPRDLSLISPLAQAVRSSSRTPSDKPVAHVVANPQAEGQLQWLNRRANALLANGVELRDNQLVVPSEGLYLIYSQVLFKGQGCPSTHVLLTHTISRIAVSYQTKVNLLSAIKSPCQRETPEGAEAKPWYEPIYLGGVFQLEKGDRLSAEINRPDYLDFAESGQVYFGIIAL

Turning to `Cc1ccccc1N`, the Potency in test [1] and in test [2] was > 92 µM (inactive) each time. For the same compound, the activity change, negative = cytotoxicity in test [3] was -19.6% (inactive) and 1.37% (inactive). For the same compound, the Potency result in [4], in test [8], in test [9], in [10], in test [11] and in test [12] was “inactive” in each case. Further, the Potency result in test [13], in test [14], in test [15] and in test [17] was “inactive” in each case. In addition, the compound was called inactive in test [5], in [6], in test [7], in test [18] and in [20]. Also, the max response in [16] is 1.21% and 0.728%; in test [19], -4.65% (inactive) and -3.69% (inactive).
With `Oc1ccc(Cl)cc1Cl`, the Potency in test [1] and in test [2] was > 92 µM (inactive) throughout. Moreover, the activity change, negative = cytotoxicity in test [3] is -5.05% (inactive). Also, the Potency result in test [4], in [8], in test [9], in test [10], in test [11] and in test [12] was “inactive” each time. For the same compound, the Potency entry in test [13], in test [14], in [15] and in [17] was “inactive” throughout. Further, the call in test [5], in [6], in [7], in test [18] and in test [20] was inactive. The max response in test [16] is 1.97%; in test [19], 1.17% (inactive) and -0.592% (inactive).
For the compound `c1nc[nH]n1`, the Potency in [1] and in test [2] was > 92 µM (inactive) in each case. In test [3], the activity change, negative = cytotoxicity was -1.04% (inactive). The Potency entry in test [4], in [8], in test [9], in test [11], in test [12] and in [13] was “inactive” throughout. Moreover, the Potency entry in test [14], in test [15] and in [17] was “inactive” each time. The result in test [5], in [6], in test [7], in [18] and in test [20] was inactive. In addition, the values for the max response in [16] and in test [19] were -16.7% and 7.97% (inactive), respectively.
For `Clc1cccc(C(Cl)(Cl)Cl)n1`, the Potency in test [1] and in test [2] was > 92 µM (inactive) throughout. For the same compound, in test [3], the activity change, negative = cytotoxicity was -3.54% (inactive). The Potency entry in [4], in [8], in [9], in test [10], in test [11] and in [12] was “inactive” throughout. In addition, the Potency result in test [13], in test [14], in [15] and in [17] was “inactive” each time. Besides, the compound was called inactive in test [5], in test [6], in test [7], in test [18] and in test [20]. The max response was -9.56% and 6.27% in [16]; -0.105% (inactive) and 0.0446% (inactive) in test [19].
With `ClC(Cl)=C(Cl)C(Cl)=C(Cl)Cl`, the Potency in [1] and in [2] was > 92 µM (inactive) in each case. Besides, the activity change, negative = cytotoxicity in test [3] was -4.4% (inactive). Further, the Potency entry in test [4], in test [8], in [9], in [10], in [11] and in test [12] was “inactive” throughout. Further, the Potency entry in test [13], in [14], in test [15] and in test [17] was “inactive” each time. Also, the call in test [5], in test [6], in test [7], in [18] and in test [20] was inactive. Further, the max response was -9.28% and -8.5% in test [16]; -0.178% (inactive) and -1.05% (inactive) in [19].
Consider `O=[N+]([O-])c1cccc2ccccc12`, for which the Potency in test [1] and in test [2] was > 92 µM (inactive) throughout. Also, the activity change, negative = cytotoxicity in test [3] is 2.46% (inactive). Also, the Potency result in test [4], in test [8], in test [9], in test [10], in test [11] and in test [12] was “inactive” in each case. Moreover, the Potency entry in test [13], in test [14], in [15] and in test [17] was “inactive” each time. For the same compound, the compound was called inactive in test [5], in test [6], in test [7], in test [18] and in test [20]. In addition, the max response was -3.41% and -2.17% in test [16]; -0.448% (inactive) and 0.96% (inactive) in test [19].
